Screen size: about 39,000 compounds; about 1,500 (3.8%) were called active. This excerpt belongs to a sample that is enriched for actives.
system: HSkMC (human skeletal muscle cells); test: cytotoxicity call (relative viability < 0.9); conditions: 10 µM

SMILES	cytotoxicity call
Cc1noc(C)c1S(=O)(=O)N(C)C[C@@H]1OCCCC[C@@H](C)Oc2ccc(NC(=O)Nc3ccc(F)cc3)cc2C(=O)N([C@@H](C)CO)C[C@H]1C	inactive
C[C@H](CO)N1C[C@H](C)[C@@H](CN(C)S(=O)(=O)c2cccs2)Oc2c(NS(=O)(=O)c3cn(C)cn3)cccc2C1=O	inactive
CCn1c(Cl)nc2c1c(=O)n(C)c(=O)n2C	inactive
COc1ccc(CN(C)C[C@H]2OCCCC[C@H](C)Oc3ccc(NC(=O)Nc4cccc5ccccc45)cc3C(=O)N([C@@H](C)CO)C[C@H]2C)cc1	inactive
CON=C(C(=O)NC1C(=O)N2C(C(=O)OCOC(=O)C(C)(C)C)=C(C=Cc3scnc3C)CSC12)c1csc(N)n1 (centres undefined)	inactive
C[C@H](CO)N1C[C@H](C)[C@H](CN(C)Cc2ccc(Cl)c(Cl)c2)Oc2ccc(NS(=O)(=O)c3cccs3)cc2CC1=O	inactive
C[C@H]1CN([C@@H](C)CO)C(=O)c2cc(NS(=O)(=O)c3ccccc3)ccc2O[C@@H]1CN(C)Cc1ccc(Cl)c(Cl)c1	inactive
Cc1ccc(S(=O)(=O)Nc2ccc3c(c2)C(=O)N([C@H](C)CO)C[C@H](C)[C@@H](CN(C)S(=O)(=O)c2ccc(F)cc2)OCCCC[C@H](C)O3)cc1	active
COc1ccc(S(=O)(=O)Nc2ccc3c(c2)C(=O)N([C@H](C)CO)C[C@@H](C)[C@H](CN(C)Cc2ccc(Cl)c(Cl)c2)O3)cc1	active
C[C@@H]1CN([C@@H](C)CO)C(=O)Cc2cc(NC(=O)Nc3cccc4ccccc34)ccc2O[C@@H]1CN(C)C(=O)Nc1cccc2ccccc12	inactive
C[C@H](CO)N1C[C@H](C)[C@H](CN(C)C(=O)c2ccc(N3CCN(C)CC3)cc2)OCc2cn(nn2)CCCC1=O	inactive
C[C@@H]1CN([C@@H](C)CO)C(=O)c2cc(NC(=O)CCCN(C)C)ccc2O[C@H]1CN(C)Cc1ccc2c(c1)OCO2	inactive
CCCCNc1ccccc1	inactive
O=C1O[C@@H](c2ccccc2)[C@@H](c2ccccc2)N2[C@@H](c3ccc(OCCO)cc3)[C@]3(C(=O)Nc4ccc(C#CC5=CCCCC5)cc43)[C@@H](C(=O)NC[C@H](O)c3ccccc3)[C@H]12	inactive
CO[C@H]1/C=C\O[C@@]2(C)Oc3c(C)c(O)c4c(c3C2=O)[C@]2(C=C(NC(=O)/C(C)=C\C=C/[C@@H](C)[C@@H](O)[C@@H](C)[C@@H](O)[C@@H](C)[C@@H](OC(C)=O)[C@@H]1C)C4=O)OCC(=O)O2	active
C[C@H]1CN([C@@H](C)CO)C(=O)Cc2cc(NC(=O)Nc3ccc(F)cc3)ccc2O[C@H]1CN(C)Cc1ccc(Oc2ccccc2)cc1	active
CC(C)(N)CO.Cn1c(=O)c2[nH]c(Br)nc2n(C)c1=O	inactive

SMILES	cytotoxicity call
Cc1ccc(S(=O)(=O)Nc2ccc3c(c2)C(=O)N([C@@H](C)CO)C[C@H](C)[C@H](CN(C)Cc2ccc(Oc4ccccc4)cc2)O3)cc1	inactive
C[C@H](CO)N1C[C@H](C)[C@@H](CN(C)Cc2ccccc2)OCCCC[C@H](C)Oc2ccc(NC(=O)Nc3ccc4c(c3)OCO4)cc2C1=O	inactive
COc1cccc(S(=O)(=O)Nc2ccc3c(c2)[C@H]2C[C@H](CC(=O)NCCc4ccccc4)O[C@@H](CO)[C@H]2O3)c1	inactive
COc1ccc(CN(C)C[C@H]2Oc3ccc(NS(=O)(=O)c4cn(C)cn4)cc3CC(=O)N([C@H](C)CO)C[C@@H]2C)cc1	inactive
COc1ccc(S(=O)(=O)Nc2cccc3c2O[C@H](CN(C)S(C)(=O)=O)[C@H](C)CN([C@@H](C)CO)C3=O)cc1	inactive
C[C@H]1CN([C@@H](C)CO)C(=O)c2cc(NC(=O)Cc3cn(C)c4ccccc34)ccc2O[C@H]1CN(C)Cc1ccc(Cl)c(Cl)c1	inactive
C[C@@H](Nc1nc(=O)cc(F)[nH]1)C(=O)O	inactive
O=C(O)c1ccc(N2CCCS2(=O)=O)cc1	inactive
Cc1cc(Cl)cc2sc(N(Cc3ccccn3)C(=O)c3ccc(S(=O)(=O)N4CCCC4)cc3)nc12	inactive
CN1CCN(C(=O)C[C@@H]2C=C[C@@H](NS(=O)(=O)c3cccc(F)c3)[C@@H](CO)O2)CC1	inactive
C=CCC[C@@H](Cc1ccc(F)cc1)C(=O)O[C@@H](CNC(=O)[C@H](CC=C)CC(=O)N(CCO)Cc1ccccc1)c1ccccc1	active
O=C(O)CCSC[C@@H]1O[C@H]2O[C@@H]3[C@@H](O)[C@H](O)[C@H](O[C@@H]4[C@@H](O)[C@H](O)[C@H](O[C@@H]5[C@@H](O)[C@H](O)[C@H](O[C@@H]6[C@@H](O)[C@H](O)[C@H](O[C@@H]7[C@@H](O)[C@H](O)[C@H](O[C@@H]8[C@@H](O)[C@H](O)[C@H](O[C@@H]9[C@@H](O)[C@H](O)[C@H](O[C@@H]1[C@@H](O)[C@@H]2O)O[C@H]9CSCCC(=O)O)O[C@H]8CSCCC(=O)O)O[C@H]7CSCCC(=O)O)O[C@H]6CSCCC(=O)O)O[C@H]5CSCCC(=O)O)O[C@H]4CSCCC(=O)O)O[C@H]3CSCCC(=O)O	inactive
COc1ccc(CN(C)C[C@H]2Oc3c(NS(=O)(=O)c4cn(C)cn4)cccc3C(=O)N([C@H](C)CO)C[C@H]2C)cc1	inactive
C[C@@H](NC(=O)C[C@@H]1CC[C@H](NC(=O)CN2CCOCC2)[C@@H](CO)O1)c1ccccc1	inactive
COc1ccc(NC(=O)N(C)C[C@H]2OCCCC[C@H](C)Oc3ccc(NS(=O)(=O)c4cccs4)cc3C(=O)N([C@@H](C)CO)C[C@H]2C)cc1	inactive
C[C@H](CO)N1C[C@H](C)[C@H](CN(C)Cc2ccc(Oc3ccccc3)cc2)Oc2ccc(NS(=O)(=O)c3ccc(F)cc3)cc2CC1=O	active
CCN1CCN(Cc2ccc(C(=O)Nc3ccc(C)c(Oc4ccc5c(c4)CC(=O)N5)c3)cc2C(F)(F)F)CC1	active

Reference: the antibiotic and cytotoxicity screens of Wong et al. (2023)
